# Assay results published in PubChem BioAssay AID1974 (The Scripps Research Institute Molecular Screening Center, 2009).
# Screen size: about 300,000 compounds; about 3,200 (1.1%) were called active. This is one part of a sample in which actives are shown more often than they occur.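 The calls were made as follows: active = inhibition above the campaign mean inhibition plus 3 SD (cut at about 35% in these data); inactive = the rest.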
# Target: Glutathione S-transferase omega-1 (Homo sapiens) (UniProt P78417)
# Assay: human GSTO1 enzyme inhibition – biochemical, fluorescence polarization, counter-screen for RBBP9 inhibitor project, primary screen (AID 1974);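 also: 0% = GSTO1-1 with DMSO and 100% = wells lacking GSTO1-1 enzyme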
# Settings: recombinant GSTO1, activity-based probe fluorescence polarization; at 5.96 µM; active compounds read high
# Chain of Glutathione S-transferase omega-1 (Homo sapiens) (P78417 whole entry, looked up): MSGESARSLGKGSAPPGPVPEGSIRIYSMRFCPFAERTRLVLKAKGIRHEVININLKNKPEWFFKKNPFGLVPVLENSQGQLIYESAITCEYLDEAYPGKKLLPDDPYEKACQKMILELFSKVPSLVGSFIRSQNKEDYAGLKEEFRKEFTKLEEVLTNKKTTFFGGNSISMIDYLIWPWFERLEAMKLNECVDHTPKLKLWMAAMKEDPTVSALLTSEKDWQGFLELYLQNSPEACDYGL
row,Structure (SMILES),inhibition
1,Cc1ccnc(NC(=O)CNC(=O)c2ccccc2)c1,-2.68% (inactive)
2,CCN(CC)CCn1c2c(c(SCC(=O)Nc3nc4ccccc4s3)nc1=O)CCCC2,-6.43% (inactive)
3,CN(C)c1ccc(N/C=C/C(=O)C(F)(F)F)cc1,57.6% (active)
4,O=[N+]([O-])C(=c1ccc2c(c1)N1C3=C(CCCC3)CC3CCCCC31N=2)[N+](=O)[O-] (stereo not drawn),35.2% (active)
5,Cc1ccc(C)c(OCC(=O)N2CCN(C(=O)c3ccco3)CC2)c1,-2.08% (inactive)
6,CCOc1ccc(CCNC(=O)CN2C(=O)NC3(CCc4ccccc43)C2=O)cc1OCC (stereo not drawn),1.55% (inactive)
7,O=C(Oc1ccc(-c2nnco2)cc1)c1ccc(F)c(S(=O)(=O)N2CCOCC2)c1,3.94% (inactive)
8,CCN(CC(=O)NCc1ccc(Cl)cc1)C(=O)CSc1ccccc1,-6.37% (inactive)
9,CN(CC(=O)NNC(=O)CNC(=O)c1ccccc1Cl)S(=O)(=O)c1ccc(Cl)cc1,5.54% (inactive)
10,COC(=O)c1ccc(CSc2nnc(NC(C)C)s2)cc1,-6.8% (inactive)
11,CC(=O)N(Cc1cc(=O)[nH]c2ccccc12)c1ccc(C)cc1C,-13.1% (inactive)
12,Cc1cc(C(=O)N/N=C/c2ccc(O)c([N+](=O)[O-])c2)c(C)n1-c1ccc(F)cc1,23.2% (inactive)
13,CCn1cc(C(=O)NC2CCCCCC2)c(=O)c2cc(S(=O)(=O)N3CCCCC3)ccc21,0.56% (inactive)
14,Cc1ccccc1NCC(=O)N/N=C\c1ccc([N+](=O)[O-])s1,15.2% (inactive)
15,CCC(C)CCN1CCN=C1N(C)C (stereo not drawn),0.8% (inactive)
16,O=c1cc(O)nc(SCc2ccccc2Cl)[nH]1,-11.3% (inactive)
17,CC(C)Cn1c(N)c(C(=O)NCc2cccs2)c2nc3ccccc3nc21,38.5% (active)
18,CCOC(=O)N1CCC(NC(=O)COc2cc(=O)n(C)c3ccccc23)CC1,-3.88% (inactive)
19,CN(C(=O)COC(=O)c1nc(Cl)ccc1Cl)C1CCS(=O)(=O)C1 (stereo not drawn),3.97% (inactive)
20,O=C(Nc1cc(S(=O)(=O)N2CCOCC2)ccc1OCC(F)(F)F)c1ccc(N2CCCC2=O)cc1,6.19% (inactive)
21,Cc1ccc(NC(=O)C2CC(=O)N(c3ccc4c(c3)OCCO4)C2)cc1S(=O)(=O)N1CCCCCC1 (stereo not drawn),0.87% (inactive)
22,CC[N+](C)(CC)CCC[n+]1c(-c2ccccc2)c2cc(N)ccc2c2ccc(N)cc21,92.8% (active)
23,CCc1ccc(Nc2n[n+](-c3ccccc3)c(-c3cccc(Cl)c3Cl)s2)cc1,5.75% (inactive)
24,CCCCN(C1CCS(=O)(=O)C1)S(=O)(=O)c1ccc(C(C)C)cc1 (stereo not drawn),-0.04% (inactive)
25,Cc1cc2nc3c(=O)n(Cc4ccccc4)c(=O)[nH]c3nc2cc1N,44.9% (active)
26,O=C(OCC1O[C@@H](OC(=O)c2cc(O)c(O)c(O)c2)[C@@H](OC(=O)c2cc(O)c(O)c(O)c2)[C@@H](OC(=O)c2cc(O)c(O)c(O)c2)[C@@H]1OC(=O)c1cc(O)c(O)c(O)c1)c1cc(O)c(O)c(O)c1 (stereo partly drawn),43.9% (active)
27,Cc1ccc(N(Cc2cc3ccccc3[nH]c2=O)C(=O)c2cccs2)cc1,0.73% (inactive)

row,Structure (SMILES),inhibition
1,NC(=O)CSc1nnc(NC(=O)c2ccc3ccccc3c2)s1,-7.13% (inactive)
2,Cc1ccc(Cn2c(=N)c(S(=O)(=O)c3ccc(C)cc3)cc3c(=O)n4ccccc4nc32)cc1,1.35% (inactive)
3,Cc1csc2nc(O)c(C(=O)NCCN3CCOCC3)c(=O)n12,-2.86% (inactive)
4,Cc1ccc(S(=O)(=O)N2CCCCC2)cc1C(=O)N(C)CC(=O)Nc1cccc(F)c1,6.24% (inactive)
5,CCc1nnc(NC(=O)CSc2nnc(Cc3ccccc3)n2-c2ccc(OC)cc2)s1,-0.09% (inactive)
6,CSc1ccccc1NC(=O)c1cnc2sc(C)cn2c1=O,-0.65% (inactive)
7,C=CCNC(=O)c1ccccc1SCc1c(C)noc1C,55.2% (active)
8,COc1ccc(CCNc2cc(N3CCN(C(=O)c4ccccc4OC)CC3)ccc2[N+](=O)[O-])cc1OC,0.42% (inactive)
9,Cc1cc(C)cc(NC(=O)COc2coc(CN3CCN(c4ccccc4)CC3)cc2=O)c1,-4.3% (inactive)
10,Cc1cccc(N2CC(C(=O)Nc3ccccc3N3CCCC3)CC2=O)c1C (stereo not drawn),-3.75% (inactive)
11,COc1ccc(CNC(=O)C2(CC3CC(c4ccccc4)=NO3)CCN(C(=O)c3cccc(O)c3)CC2)cc1 (stereo not drawn),-2.65% (inactive)
12,CS(=O)(=O)n1nc(-c2ccco2)nc1N,-5.37% (inactive)
13,COc1ccc(CNC(=O)[C@@H]2CC=C[C@@H]3CCN(C4CC4)C(=O)[C@@H]32)cc1,-0.21% (inactive)
14,O=C(c1nnc(-c2ccc(Cl)cc2)o1)C1CCCC1,-2.2% (inactive)
15,CC(C)(C)C(=O)COC(=O)c1cc(S(=O)(=O)N2CCCCC2)ccc1N1CCOCC1,-0.05% (inactive)
16,N#CC1(NC(=O)COC(=O)CSc2ccc(F)cc2)CCCCC1,6.75% (inactive)
17,CCOC(=O)c1c(-c2ccc(C)cc2)csc1/N=C(\C)C1=C(O)c2ccccc2C1=O,7.75% (inactive)
18,CC(=O)c1c(-c2ccccc2)c2ccccc2[nH]c1=O,-2.94% (inactive)
19,Oc1ccc(CNc2ccccc2O)cc1,41.7% (active)
20,CCOC(=O)c1ccccc1C(=O)N1CCOCCOCCOCC1,0.47% (inactive)
21,CSc1nnc(C2CCCN(CC(=O)Nc3ccccc3N3CCOCC3)C2)n1C(C)C (stereo not drawn),4.43% (inactive)
22,CCc1nnc(NC(=O)CCC(=O)O)s1,3.28% (inactive)
23,O=C(NCCN1CCOCC1)c1cc(-c2cccs2)nc2ccccc12,-2.35% (inactive)
24,CCOC(=O)N1CCC(c2cc(=O)n(-c3ccccc3)[nH]2)CC1,37.3% (active)
25,CC(C)(C)c1cc(C(=O)N/N=C/c2ccc([N+](=O)[O-])s2)n[nH]1,37% (active)
26,CCn1c(SCC(=O)N/N=C/c2ccncc2)nc2ccccc21,-0.27% (inactive)
